Data published in PubChem BioAssay (NCATS).
Several values for one entry are separate records, joined by “and”; a condition that tells them apart may be missing. Equal values may be shown once. Inconclusive results are not listed. Activity calls are given as the source filed them. Unless noted, calls follow the shape of the dose curve; as a rule, active = well fitted curve in the direction sought with a large enough effect; inconclusive = small, poorly fitted or top-dose-only effect, or another doubt; inactive = no such curve, though single readings can be large; an effect the other way counts as inactive or inconclusive.

Legend:
[1] = Viability counterscreen for antagonist of constitutive androstane receptor (CAR) against the NCATS DSHEA and TCM libraries (AID 1794837);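 also: compound exposure lasted 24 h before viability reading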
In short: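 HepG2-CYP2B6-hCAR cells (2,500/well) were allowed to attach for 5 h, then exposed to compounds with 48 uM CITCO for 24 h at 37C. Viability was read by CellTiter-Fluor fluorescence after 1 h.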

[2] = Viability counterscreen for agonist of constitutive androstane receptor (CAR) against the NCATS DSHEA and TCM libraries (AID 1794838)
In short: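 HepG2-CYP2B6-hCAR cells (2,500/well) attached 5 h, then got compounds plus 0.75 uM PK11195 final. After 24 h at 37C, viability read by CellTiter-Fluor fluorescence (Ex/Em 405/540 nm).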

[3] = target: Nuclear receptor subfamily 1 group I member 3 (Homo sapiens) (UniProt Q14994); test: Primary qHTS for agonist of constitutive androstane receptor (CAR) against the NCATS DSHEA and TCM libraries (AID 1794839);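 also: HepG2 cells expressing human CAR with a CYP2B6 reporter plus PK11195 antagonist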
In short: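 HepG2-CYP2B6-hCAR cells (2,500/well) were attached for 5 h, then treated for 24 h at 37 °C with compounds plus 0.75 µM PK11195. Luciferase luminescence (ONE-Glo) was read, with CellTiter-Fluor viability (Ex/Em 405/540 nm).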

[4] = HepG2 viability counterscreen (readout 2: ATP content) against the NCATS DSHEA and TCM libraries (AID 1794840);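 also: HepG2 cells exposed to substances for about 24 h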
In short: (§1)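 HepG2 cells (1,000 cells/well) attached ~4 h, then treated ~24 h at 37C with substances. Protease activity read by GF-AFC (25 uM final, 30 min, Ex/Em 380/510 nm); ATP content then by CellTiter-Glo luminescence.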

[5] = HepG2 viability counterscreen (readout 1: protease activity) against the NCATS DSHEA and TCM libraries (AID 1794841);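 also: cells exposed to compounds for about 24 h before the protease read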
In short: as §1

[6] = target: Metallo-beta-lactamase type 2 (Klebsiella pneumoniae) (UniProt C7C422); test: qHTS to identify inhibitors of the New Delhi Metallo-beta-lactamase (NDM): assay validation screen against the NCATS LOPAC Collection (AID 1794843);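 also: nitrocefin turnover by NDM-1 measured as 485 nm absorbance at plateau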
In short: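 Enzyme 2 nM final, 50 mM HEPES pH 7.0, 1 uM ZnSO4, 0.01% Tween20; cpds in DMSO, preincub w/ enzyme; + nitrocefin (50 uM stock); A485 at plateau; no-enzyme column as blank.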

[7] = target: Glutathione peroxidase 1 (Homo sapiens) (UniProt P07203); test: Primary qHTS Assay for Inhibitors of Recombinant Selenoprotein Glutathione Peroxidase 1 (GPX1) (AID 1845191); also: nearly all actives have a fitted effect of over 65% in size; also: potency is read from the fitted curve at half-maximal effect
In short: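 NADPH consumption tracked by fluorescence at 340/450 nm between t=0 and t=15 min, room temperature. Final mix: 10 nM GPX1, 100 nM glutathione reductase, 1 mM GSH, 0.5 mM NADPH, 0.5 mM cumene hydroperoxide, 0.01% BSA; 30 min compound–enzyme preincubation.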

[8] = target: Phospholipid hydroperoxide glutathione peroxidase GPX4 (Homo sapiens) (UniProt P36969); test: Primary qHTS Assay for Inhibitors of Recombinant Selenoprotein Glutathione Peroxidase 4 (GPX4) (AID 1845192); also: nearly all actives have a fitted effect of over 65% in size; also: potency is read from the fitted curve at half-maximal effect
In short: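 NADPH consumption followed by fluorescence at 340/450 nm, t=0 and after 15 min at room temperature. Reaction started with cumene hydroperoxide (0.5 mM final) after 30 min compound–GPX4 preincubation; final 200 nM GPX4, 100 nM GR, 1 mM GSH, 0.5 mM NADPH.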

[9] = Quantitative High-Throughput drug screen in 47 multiple myeloma cell lines against the NCATS MIPE library collection: FR4_PLB cell viability assay (AID 1918924; also: nearly all actives have a fitted effect of over 35% in size)
In short: (§2)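 Approved and investigational drugs from MIPE 4.0 were added by pin tool to 500 cells per well. After 48 hours at 37C, ATP-based CellTiter-Glo luminescence indicated remaining viability.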

[10] = Quantitative High-Throughput drug screen in 47 multiple myeloma cell lines against the NCATS MIPE library collection: Delta47_JCRB cell viability assay (AID 1918925; also: nearly all actives have a fitted effect of over 45% in size; also: potency is read from the fitted curve at half-maximal effect)
In short: as §2

[11] = Quantitative High-Throughput drug screen in 47 multiple myeloma cell lines against the NCATS MIPE library collection: EJM_DSMZ cell viability assay (AID 1918926; also: nearly all actives have a fitted effect of over 30% in size; also: potency is read from the fitted curve at half-maximal effect)
In short: as §2

[12] = NCATS anti-infectives library activity on HEK293 viability as a counter-qHTS vs the C. elegans viability qHTS (AID 1745854);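 also: HEK293 cells exposed to compounds for 24 hr before the viability read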
In short: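 Compound titrations (final up to 41.7 uM) were incubated with HEK293 cells for 24 hr at 37C under 5% CO2. Viable cells were quantified with CellTiter-Glo after 10 min at ambient temperature.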

[13] = target: Luciferin 4-monooxygenase (Photinus pyralis) (UniProt P08659); test: Primary firefly luciferase (FLuc) qHTS assay for identification of artifact compounds. (AID 1845220); also: nearly all actives have a fitted effect of over 60% in size
In short: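 Cell-free, 1536-well qHTS. Buffer pH 7.6 with 0.01% Tween-20 and 0.05% BSA; 10 uM D-luciferin, 10 uM ATP; 10 nM P. pyralis luciferase; luminescence after 5 min.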

[14] = test system: Nanoluciferase (engineered Oplophorus gracilirostris luciferase); test: Primary Nanoluciferase (NLuc) qHTS assay for identification of artifact compounds. (AID 1845222)
In short: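 Compounds are pinned into diluted (1:55) conditioned medium of NLuc-expressing S16 cells and held 15 min at room temperature protected from light. Nano-Glo substrate follows, and luminescence is read 5 min later.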

[15] = target: Guanidinoacetate N-methyltransferase (Homo sapiens) (UniProt Q14353); test: Confirmatory Screen for Target Class Profiling of Small Molecule Inhibitors of Methyltransferases (AID 1745852; calls by dose curve); conditions: MTase-Glo luminescence, SAH detection, recombinant enzyme; activity change, negative = inhibition: at 57.3 µM (top of the series) unless noted
[16] = target: Nicotinamide N-methyltransferase (Homo sapiens) (UniProt P40261); test: as above; conditions: MTase-Glo luminescence, SAH detection, recombinant enzyme; measured here: NNMT max response; stronger effect = lower value
[17] = target: Phenylethanolamine N-methyltransferase (Homo sapiens) (UniProt P11086); test: as above; conditions: MTase-Glo luminescence, SAH detection, recombinant enzyme; measured here: PNMT max response; stronger effect = lower value
[18] = Primary fluorescence-based thiol-reactive (MSTI) qHTS assay for identification of artifact compounds. (AID 1845221);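 also: thiol-reactive compounds lower the probe fluorescence signal; nearly all actives have a fitted effect of over 65% in size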
In short: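 Thiol-reactive compounds detected by quenching of 4 uM MSTI fluorescence (525/598 nm) after 1 h room-temperature dark incubation in PBS pH 7.4, 2% DMSO. qHTS titration; percent inhibition Hill-fitted against Acetyl-MSTI/MSTI controls.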

[19] = Primary redox qHTS assay for identification of artifact compounds. (AID 1845223)
In short: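 Redox-cycling detection via DTT (250 uM final) oxidation coupled to Amplex Red (25 uM)/HRP (250 mU/mL) in HBSS. 15 min preincubation plus 30 min after DTT, room temperature. Ex/Em 525/598 nm; 4-parameter Hill fit against DMSO and 10 uM DA3003.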

Sequence of Nicotinamide N-methyltransferase (Homo sapiens) (P40261 whole entry, looked up): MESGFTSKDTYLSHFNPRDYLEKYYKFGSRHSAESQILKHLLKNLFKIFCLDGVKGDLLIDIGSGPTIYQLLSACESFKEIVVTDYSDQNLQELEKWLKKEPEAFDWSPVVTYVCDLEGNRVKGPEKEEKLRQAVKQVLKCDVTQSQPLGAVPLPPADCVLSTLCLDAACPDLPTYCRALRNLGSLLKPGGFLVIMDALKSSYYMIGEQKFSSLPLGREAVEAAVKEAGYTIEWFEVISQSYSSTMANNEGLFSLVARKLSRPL
Sequence of Metallo-beta-lactamase type 2 (Klebsiella pneumoniae) (C7C422 whole entry, looked up): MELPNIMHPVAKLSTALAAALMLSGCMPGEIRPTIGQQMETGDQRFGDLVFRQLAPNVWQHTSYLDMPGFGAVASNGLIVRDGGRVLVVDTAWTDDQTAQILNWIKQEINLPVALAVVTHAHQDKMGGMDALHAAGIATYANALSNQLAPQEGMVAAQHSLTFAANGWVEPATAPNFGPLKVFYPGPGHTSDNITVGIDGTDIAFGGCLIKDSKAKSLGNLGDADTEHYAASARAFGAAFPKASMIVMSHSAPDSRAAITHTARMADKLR
Sequence of Phospholipid hydroperoxide glutathione peroxidase GPX4 (Homo sapiens) (P36969 whole entry, looked up): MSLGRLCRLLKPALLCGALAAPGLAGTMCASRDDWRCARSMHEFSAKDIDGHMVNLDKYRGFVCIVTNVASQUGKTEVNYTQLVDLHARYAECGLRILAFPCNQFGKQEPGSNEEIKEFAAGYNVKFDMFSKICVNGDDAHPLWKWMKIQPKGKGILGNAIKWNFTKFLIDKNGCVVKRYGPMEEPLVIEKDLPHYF
Sequence of Phenylethanolamine N-methyltransferase (Homo sapiens) (P11086 whole entry, looked up): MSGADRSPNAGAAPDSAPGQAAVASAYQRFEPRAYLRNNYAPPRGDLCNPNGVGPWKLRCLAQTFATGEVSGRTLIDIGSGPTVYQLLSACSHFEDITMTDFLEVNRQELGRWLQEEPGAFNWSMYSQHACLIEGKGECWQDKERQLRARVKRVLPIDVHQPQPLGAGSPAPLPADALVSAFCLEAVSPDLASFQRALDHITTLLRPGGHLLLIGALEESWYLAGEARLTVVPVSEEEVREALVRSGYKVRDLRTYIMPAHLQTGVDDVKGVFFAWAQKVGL
Sequence of Glutathione peroxidase 1 (Homo sapiens) (P07203 whole entry, looked up): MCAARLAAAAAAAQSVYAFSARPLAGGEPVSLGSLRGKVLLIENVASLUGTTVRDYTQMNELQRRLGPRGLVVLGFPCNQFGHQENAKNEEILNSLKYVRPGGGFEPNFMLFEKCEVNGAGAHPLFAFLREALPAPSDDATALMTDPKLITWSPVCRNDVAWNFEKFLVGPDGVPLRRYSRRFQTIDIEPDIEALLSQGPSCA
Sequence of Nuclear receptor subfamily 1 group I member 3 (Homo sapiens) (Q14994 whole entry, looked up): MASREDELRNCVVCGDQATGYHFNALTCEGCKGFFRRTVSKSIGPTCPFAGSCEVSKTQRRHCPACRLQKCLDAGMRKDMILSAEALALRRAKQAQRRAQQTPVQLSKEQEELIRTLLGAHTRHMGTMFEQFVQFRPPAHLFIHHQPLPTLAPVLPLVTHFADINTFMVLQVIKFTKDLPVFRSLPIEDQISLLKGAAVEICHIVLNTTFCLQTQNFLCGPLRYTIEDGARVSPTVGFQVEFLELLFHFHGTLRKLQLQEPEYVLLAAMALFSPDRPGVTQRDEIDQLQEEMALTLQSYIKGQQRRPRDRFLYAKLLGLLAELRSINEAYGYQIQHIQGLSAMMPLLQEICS

NC(=O)c1cnccn1
inactive: outcome [1] | outcome [2] | outcome [3] | outcome [4] | outcome [5] | outcome [6] | Potency [7] | Potency [8] | Potency [9] | Potency [10] | Potency [11]

CCCC(CCC)C(=O)O
inactive: outcome [12] | outcome [6] | Potency [7] | Potency [8] | Potency [9] | Potency [11]

Cn1cnc2c(F)c(Nc3ccc(Br)cc3Cl)c(C(=O)NOCCO)cc21
inactive: outcome [12] | Potency [7] | Potency [8] | Potency [13] | outcome [14] | Potency [10]

Cc1cnc(Nc2ccc(OCCN3CCCC3)cc2)nc1Nc1cccc(S(=O)(=O)NC(C)(C)C)c1
-8.53%: activity [17]
-4.99%: activity change, negative = inhibition [15]
inactive: Potency [8] | Potency [13] | outcome [14] | Potency [9]
-31.4%: activity [16]

Nc1nc2c(ncn2COCCO)c(=O)[nH]1
inactive: outcome [12] | outcome [6] | Potency [8] | Potency [9] | Potency [11]

CNCc1ccc(-c2[nH]c3cc(F)cc4c3c2CCNC4=O)cc1
-15.2%: activity [17]
active: Potency [7] 20.2 µM | Potency [8] 11.4 µM and 12.8 µM and 15.8 µM
inactive: outcome [12] | Potency [13] | Potency [18] | outcome [14] | outcome [19] | Potency [9] | Potency [10] | Potency [11]
-1.39%: activity change, negative = inhibition [15]
-24.3%: activity [16]

O=C(c1cc(Cc2n[nH]c(=O)c3ccccc23)ccc1F)N1CCN(C(=O)C2CC2)CC1
inactive: outcome [12] | Potency [7] | Potency [8] | Potency [13] | Potency [18] | outcome [14] | outcome [19] | Potency [9]

CNC(=O)c1ccc(N2C(=S)N(c3ccc(C#N)c(C(F)(F)F)c3)C(=O)C2(C)C)cc1F
inactive: outcome [12] | Potency [7] | Potency [9] | Potency [11]

CC(=O)Oc1ccccc1C(=O)O
inactive: outcome [12] | outcome [6] | Potency [7] | Potency [8] | Potency [9]
active: Potency [11] 8.33 µM

CCOC(=O)N1CCC(=C2c3ccc(Cl)cc3CCc3cccnc32)CC1
inactive: outcome [6]

Cc1[nH]c(=O)c(C#N)cc1-c1ccc2nccn2c1
5.86%: activity change, negative = inhibition [15]
-3.4%: activity [16]
inactive: outcome [6] | Potency [7] | Potency [8] | Potency [9] | Potency [10] | Potency [11]
4.35%: activity [17]

CCCCCCCc1ccc(CCc2cccc(O)c2C(=O)O)cc1
1.23%: activity [17]
-1.62%: activity change, negative = inhibition [15]
inactive: Potency [7] | Potency [9] | Potency [11]
-13.2%: activity [16]

CN1CCN(CCCN2c3ccccc3Sc3ccc(C(F)(F)F)cc32)CC1
active: Potency [10] 4.69 µM
inactive: outcome [12] | outcome [6] | Potency [7] | Potency [8] | Potency [9] | Potency [11]
